Most compounds without a hit are left out; they make up all but 2.5% or so of the library.
aSyn yeast inh = inhibitors of alpha-synuclein toxicity in yeast; Yeast expressing alpha-synuclein, growth rescue, BacTiter-Glo, 24 h; Potency, µM (top dose mostly 46.1 µM), for the others: at the highest dose growth rescue (activation), actives largely listed as activators; 370,000 compounds, 0.14% hits; AID 652106; also: potency is read from the fitted curve at half-maximal effect; % of control where 0% means no effect; nearly all actives have a fitted effect of over 65% in size
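Readout is rescue of growth in alpha-synuclein-expressing yeast, so inhibitors of toxicity appear as activators. Growth after 24 hr at 30 deg C in galactose medium is quantified by luminescence.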
pAkt inh = inhibitors of Akt phosphorylation; 360,000 compounds, 0.32% hits; Neuro2A IGF-stimulated pAkt S473 HTRF, 20 min; stronger effect = lower value; activity change, % for hits at 50 µM; AID 651550; in the data active = activity change below about -80%; inconclusive = mostly about -51% to -80%; also: % is scaled to controls: 0 for no effect and ±100 for the full control effect
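Neuro2A cells in DMEM with 0.5% FBS, overnight at 37 deg C, given compound at single 50 µM final, then IGF (6 nM final) for 20 min at 37 deg C. Lysed; phospho-Akt Ser473 by HTRF after 24 h, 665/615 ratio.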
Anesthetic bind = binds horse apoferritin like a general anesthetic. apoferritin/1-aminoanthracene competitive binding, fluorescence. 350,000 compounds, 0.074% hits. Potency, µM (top dose mostly 77.5 µM), inactives show top-dose activity change, negative = displacement, usual class: inhibitors; also: potency is read from the fitted curve at half-maximal effect; % is scaled to controls: 0 for no effect and ±100 for the full control effect; nearly all actives have a fitted effect of over 20% in size
Target sequence (P02791 2-175 limits assumed): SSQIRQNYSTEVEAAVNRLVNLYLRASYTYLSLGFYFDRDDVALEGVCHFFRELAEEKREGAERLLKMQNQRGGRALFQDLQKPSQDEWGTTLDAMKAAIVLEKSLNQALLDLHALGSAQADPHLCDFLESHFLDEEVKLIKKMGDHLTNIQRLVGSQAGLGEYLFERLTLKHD
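10 uM apoferritin + 50% sat. 1-AMA, PBS; cpd 10 min RT; Ex380/Em535 endpoint; normalized to free probe vs complex; 4-param Hill fit; propofol titration as pos. ctrl.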
Mito fusion yeast = inhibitors of mitochondrial division or activators of mitochondrial fusion; S. cerevisiae fusion-defective mutant growth rescue, CellTiterGlo 48 h; Potency, µM (titrated, usually from 46.1 µM), for the others: at the highest dose growth rescue (activation), most hits filed as activators; AID 485298; 320,000 compounds, 0.23% hits; also: potency is read from the fitted curve at half-maximal effect; % of control where 0% means no effect; nearly all actives have a fitted effect of over 45% in size
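Temperature-sensitive fusion-defective S. cerevisiae (e.g. fzo1-1, mgm1-5) were grown with compound in YPEG medium (3% ethanol, 3% glycerol) for 48 hours at 37C. Growth rescue was measured as viability by CellTiterGlo luminescence after 10 minutes at ambient.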
CCT chaperon mod = modulators of cytosolic chaperonin (CCT/TRiC) activity. purified chaperonin ATPase assay, HTRF ADP detection, 30 min. activity change, % (test concentration not listed), hits read low. 360,000 compounds, 0.3% hits. AID 651819; in the data active = activity change below about -30%; also: % is scaled to controls: 0 for no effect and ±100 for the full control effect
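First, chaperonin was dispensed at 40 nM or 20 nM final depending on batch activity. Next, compounds were pinned at 76 uM and ATP added at 10 uM. After 30 min at 37 °C, ADP detection reagents ran 30 min at ambient temperature.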
TDP-43 yeast inh = inhibitors of TDP-43 toxicity in yeast; TDP-43 expressing yeast growth rescue, BacTiter-Glo, 24 h; Potency, µM (titrated, usually from 46.1 µM), for inactives: top-dose growth rescue (activation), most hits filed as activators; 410,000 compounds, 1.8% hits; also: potency is read from the fitted curve at half-maximal effect; % of control where 0% means no effect; nearly all actives have a fitted effect of over 50% in size
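Cell-based yeast growth screen: TDP-43 expression induced in galactose, inoculum OD600=0.02 after raffinose pregrowth to mid-log. Read-out BacTiter-Glo luminescence at 24 hr, 30 deg C; inhibition of toxicity seen as signal increase.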
Active calls of the source: *; i = inactive; ? = inconclusive; / = no result shown; [ ] = remark or other dose. Unless noted, calls follow the shape of the dose curve; as a rule, active = well fitted curve in the direction sought with a large enough effect; inconclusive = small, poorly fitted or top-dose-only effect, or another doubt; inactive = no such curve, though single readings can be large; an effect the other way counts as inactive or inconclusive.

SMILES	aSyn yeast inh	pAkt inh	Anesthetic bind	Mito fusion yeast	CCT chaperon mod	TDP-43 yeast inh
COc1ccc(C(=O)COC(=O)c2cc([N+](=O)[O-])ccc2N2CCOCC2)c(OC)c1	0.0%	i	/	-23.4%	0.3	?
N=c1nc(N)nc2n1NC(c1ccc(F)cc1)=CS2	12.6µM*	i	-12.3%	-31.1%	0.4	11.2µM*
O=C1C(N2CCOCC2)=C(n2nnc3ccccc32)C(=O)c2ccccc21	-36.0%	i	-10.9%	-15.2%	-1.0	22.4µM*
O=C(OCc1cc(=O)n2nc(C3CC3)sc2n1)c1ccc(NC(=O)c2ccccc2Cl)cc1	/	/	-23.8%	/	/	-10.2%
Cc1ccc(NC(=O)COC(=O)c2ccccc2OCC(=O)N(C)C)cc1	10.0%	/	/	/	/	/
O=[N+]([O-])c1cc(S(=O)(=O)Nc2ccccc2)ccc1N1CCN(c2ccccc2)CC1	1.1%	i	-18.9%	20µM*	-1.3	14.7%
COc1cc(NC(=O)Cn2c(=O)oc3cc(S(=O)(=O)N4CCCCCC4)ccc32)cc(OC)c1	/	/	-13.7%	/	/	0.4%
CCCN1CNc2c(c(=O)[nH]c(=S)n2CCc2c(Cl)cccc2Cl)C1	-2.5%	/	/	/	/	/
O=C(Nc1ccc(N=Nc2ccccc2)c(NC(=O)C2CCCO2)c1)C1CCCO1 (stereo not drawn)	-1.2%	i	-15.6%	28.7%	-2.1	14.1µM*
CCOC(=O)N1CCN(C(=O)CN(C2CCCCC2)S(=O)(=O)c2ccc(C)cc2)CC1	3.6%	/	-13.2%	-1.7%	0.5	?
COc1ccc(-c2nsc(NC(=O)COc3ccc(C)c(C)c3)n2)cc1	/	/	-2.0%	/	/	1.9%
COc1ccc(CCNC(=O)Cn2c(=O)n(-c3ccc(F)cc3)c(=O)c3sccc32)cc1OC	0.562µM*	i	-3.7%	-4.4%	-0.8	3.8%
O=C(C[n+]1ccc(/C=C/c2ccccc2)cc1)c1ccc2c(c1)OCCO2	0.8%	i	0.2%	-2.4%	-66.3*	-3.7%[1.82 µM]
O=[N+]([O-])c1ccccc1SNc1ccccc1	17.5%	i	/	/	1.0	12.6µM*
Cc1c(C(=O)NCc2ccc3c(c2)OCO3)sc(=O)n1Cc1ccc(-c2ccccc2)cc1	-4.0%	i	/	/	-0.9	23.5%
CCCCn1c(=O)c(C(=O)OCC)c(O)c2ccccc21	6.9%	i	-12.5%	18.0%	-3.9	15.8µM*
CCc1ccc(OCCn2c(CCNC(=O)C3CCCCC3)nc3ccccc32)cc1	-7.6%	/	/	/	/	/
CCOC(=O)c1cccc(NC(=O)c2cc3c(Cl)nc4ccc(C)cc4c3s2)c1	/	/	0.8%	/	/	17.8%
O=S(=O)(Nc1ccc2nc(-c3ccc(F)cc3)oc2c1)c1ccccc1	/	/	-12.8%	/	/	35.5µM*
COC(=O)c1ccc(OCC2c3cc(OC)c(OC)cc3CCN2C(C)=O)cc1 (stereo not drawn)	6.0%	i	-9.7%	1.2%	1.0	5.1%
CCc1ccc(NC(=O)N2CC(C)Oc3ccc(C)cc32)cc1 (stereo not drawn)	/	/	32.7%	/	/	?
CO/N=C/c1ccc(Sc2ccccc2)c([N+](=O)[O-])c1	-7.9%	i	?	28.7%	-0.4	1.7%
COCc1ccccc1C1=CC(=O)C[C@H](c2ccc(OC)cc2)C1	9.5%	i	/	3.5%	-2.7	11.2µM*
COc1ccc(C(=O)Nc2cc(OC)cc(OC)c2)cc1	-7.5%	i	-7.6%	0.9%	1.5	29.3%
Cc1cc(C)nc(SC2=CS(=O)(=O)c3ccccc32)n1	3.4%	i	0.8%	-4.9%	-2.6	26.1%
SMILES	aSyn yeast inh	pAkt inh	Anesthetic bind	Mito fusion yeast	CCT chaperon mod	TDP-43 yeast inh
NNc1ncnc2scc(-c3ccc(Cl)cc3)c12	13.8%	i	?	5.5%	-2.1	15.8µM*
O=C(CSc1nc2c(c(=O)[nH]1)CN(Cc1ccc3c(c1)OCO3)CC2)Nc1ccc(F)c(F)c1	/	/	-36.9%	/	/	1.6%
O=C(N/N=C\C=C\c1ccco1)C1COc2ccccc2O1 (stereo not drawn)	13.4%	i	-13.1%	-0.7%	0.8	14.1µM*
COc1cccc(-c2nn3c(-c4ccco4)nnc3s2)c1	/	/	-10.1%	8.2%	0.1	7.08µM*
C=CCc1cccc(/C=N/NC(=O)CN2CCN(Cc3ccccc3)CC2)c1O	/	/	4.6%	/	/	/
CCCC(=O)c1ccc(N2CCN(C(=O)c3ccccc3)CC2)c(F)c1	-6.0%	i	-5.3%	2.0%	0.0	?
N#Cc1cc([N+](=O)[O-])ccc1NC(=O)COC(=O)CCC1CCCCC1	/	/	31.6µM*	-3.0%	/	/
CCc1ccc(Nc2ncnc3sc4c(c23)CCCC4)cc1	0.4%	/	95.6%	/	/	20µM*
OCCN(CCO)c1nc2ccccc2[nH]1	2.5%	i	39.6%	-1.2%	0.1	-0.5%
N#Cc1c(Sc2ncc(C(F)(F)F)cc2Cl)nsc1C/C=N\OCc1ccccc1Br	1.8%	i	14.1µM*	-0.2%	1.2	8.4%
c1ccc(OCc2nn3c(-c4ccncc4)nnc3s2)cc1	7.4%	i	-11.3%	7.1%	1.3	-14.6%
CNc1ncnc2c1cnn2-c1ccc(C)c(C)c1	/	/	4.8%	/	/	11.2µM*
Cc1ccc(O)c(C(=O)C=Cc2ccccc2)c1	?	i	/	/	-0.9	12.6µM*
Cc1nc2ccccc2cc1OCc1ccccc1	3.2%	i	-10.7%	-21.6%	0.5	17.8µM*
COc1ccc(C(C)=O)cc1COC(=O)C1CCN(C(=O)c2ccc(Cl)cc2)CC1	0.7%[1.84 µM]	i	/	/	0.3	20µM*
C/C(=N/O)c1cc(C(C)(C)C)c(O)c(C(C)(C)C)c1	-7.4%	-122.0%*	4.6%	3.2%	0.0	5.9%
CC1(C)O[C@@H]2C[C@H]3[C@@H]4CCC5=CC(=O)C=C[C@]5(C)[C@@]4(F)[C@@H](O)C[C@]3(C)[C@]2(C(=O)CO)O1	3.9%	i	-5.8%	12.6µM*	-1.4	?
CCOc1ccc(CNC(=O)c2ccc(Sc3ccc(C)cc3)c(N)c2)cc1OC	/	/	261.3%	/	/	5.9%
COc1cc2ccccc2cc1C(=O)N1CCN(c2nc3ccc(F)cc3s2)CC1	/	/	-9.0%	/	/	12.6µM*
CCCC(=O)c1cc(F)c(N2CCN(C(=O)OCC)CC2)cc1C	-1.3%	i	-6.6%	6.5%	1.6	15.8µM*
COc1ccc(C)cc1NC(=O)c1cc2c(=O)n3ccccc3nc2n1C	-0.1%	i	68.1%	5.6%	2.4	-9.2%
CC[C@H](C)[C@H](NC(=O)[C@H](CCC(=O)O)NC(=O)[C@@H](N)CO)C(=O)N[C@@H](CCC(N)=O)C(=O)N[C@@H](CC(C)C)C(=O)N[C@@H](CCSC)C(=O)N[C@@H](Cc1cnc[nH]1)C(=O)N[C@@H](CC(N)=O)C(=O)N[C@@H](CC(C)C)C(=O)NCC(=O)N[C@@H](CCCCN)C(=O)N[C@@H](Cc1cnc[nH]1)C(=O)N[C@@H](CC(C)C)C(=O)N[C@@H](C)C(=O)N[C@@H](CO)C(=O)N[C@H](C(=O)N[C@@H](CCC(=O)O)C(=O)N[C@@H](CCCNC(=N)N)C(=O)N[C@@H](CCSC)C(=O)N[C@@H](CCC(N)=O)C(=O)N[C@@H](Cc1c[nH]c2ccccc12)C(=O)N[C@@H](CC(C)C)C(=O)N[C@@H](CCCNC(=N)N)C(=O)N[C@@H](CCCCN)C(=O)N[C@@H](CCCCN)C(=O)N[C@@H](CC(C)C)C(=O)N[C@@H](CCC(N)=O)C(=O)N[C@@H](CC(=O)O)C(=O)N[C@H](C(=O)N[C@@H](Cc1cnc[nH]1)C(=O)N[C@@H](CC(N)=O)C(=O)N[C@@H](Cc1ccccc1)C(=O)O)C(C)C)C(C)C	/	/	-14.7%	/	/	/
COc1ccc(C)cc1Nc1c2c(nc3ccccc13)CCC2	-2.7%	i	-14.4%	-5.5%	-34.0*	-19.1%
C=C1C=C(C)n2ncc(C(=O)N(CCc3ccccc3)Cc3ccccc3)c2N1	11.5%	/	/	/	/	/

Screens deposited in PubChem by National Center for Advancing Translational Sciences (NCATS).
